The list is not random: actives were taken first. Their share in the collection is about 28%.
CYP2C19 activ = activators of human cytochrome P450 2C19. P33261. recombinant CYP2C19, luciferin-H EGE luminescence; active compounds read high; 0 = fully inhibited enzyme, 1 = untreated enzyme. activation factor at 5 µM. 96,000 tested, under 10 active. AID 1025;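 active = activation factor of at least 2 at 5 µM in the primary screen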
Target sequence (P33261 whole entry, looked up): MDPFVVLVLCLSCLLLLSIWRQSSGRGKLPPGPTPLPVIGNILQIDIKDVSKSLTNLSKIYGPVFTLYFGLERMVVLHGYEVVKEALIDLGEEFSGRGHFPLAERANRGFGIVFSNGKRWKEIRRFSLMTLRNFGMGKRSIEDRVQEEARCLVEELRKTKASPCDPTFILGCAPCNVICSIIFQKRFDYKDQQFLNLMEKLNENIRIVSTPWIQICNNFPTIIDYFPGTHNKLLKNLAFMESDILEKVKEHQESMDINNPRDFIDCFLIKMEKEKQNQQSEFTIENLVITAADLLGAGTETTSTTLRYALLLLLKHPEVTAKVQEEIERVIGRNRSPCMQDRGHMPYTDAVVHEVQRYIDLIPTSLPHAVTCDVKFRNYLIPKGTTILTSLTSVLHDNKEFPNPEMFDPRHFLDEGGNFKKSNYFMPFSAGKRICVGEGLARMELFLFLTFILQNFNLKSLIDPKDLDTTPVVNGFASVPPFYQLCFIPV
CYP2C9 inhib = inhibitors of human CYP2C9 | 96,000 tested, 20% active | CYP2C9 Supersomes, luciferin-H conversion, luminescence | inhibition, % at 5 µM | AID 777 | P11712;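 active = blocking of liver enzyme CYP2C9 beyond about 50% at 5 µM, limit read from the data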
CYP2C9 act = CYP2C9 (human) activation; P11712; recombinant CYP2C9, luciferin-H conversion, luminescence; active compounds read high; factor 1 = untreated enzyme, 0 = blocked; activation factor at 5 µM; 96,000 tested, 1.4% active; AID 1024;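 active = activation factor of 2 or more for CYP2C9 at a 5 µM dose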
PLK1 inh = PLK1 (human) kinase inhibition; P53350; recombinant PLK1 kinase, TR-FRET peptide phosphorylation; inhibition, % at 10 µM; 97,000 tested, 0.53% active; AID 619;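 active = inhibition of 50% or more in the single-concentration screen; inactive = inhibition below 50%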
PLK1 PBD inh = inhibitors of human Plk1 polo box domain binding; Plk1 PBD phosphopeptide binding, fluorescence polarization; inhibition, %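 (tested at about 20 µM)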; 97,000 tested, 0.13% active; AID 693; in the data active = inhibition above about 34%, passing the limit was not always enough
CYP2C19 inhib = human CYP2C19 inhibition. 96,000 tested, 21% active. inhibition, % at 5 µM. CYP2C19 Supersomes, luciferin-H EGE luminescence, 30 min. AID 778. P33261;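 active = CYP2C19 inhibition above a set limit at 5 µM in the primary screen, cut at about 50% in these data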
A number is an active result; n = inactive; x = no result shown.

SMILES	CYP2C19 activ	CYP2C9 inhib	CYP2C9 act	PLK1 inh	PLK1 PBD inh	CYP2C19 inhib
COc1ccc(OC)c(C(=O)c2ccccc2)c1	x	x	x	n	n	x
CCOC(=O)CNC(=O)C1CCCN(c2ncccn2)C1 (stereo not drawn)	n	n	n	n	n	n
Cc1sc2ncnc(NCCN3CCOCC3)c2c1C	n	n	n	n	n	n
COc1cccc(Nc2nc(=O)[nH]nc2C)c1	n	n	n	n	n	n
O=C(Nc1ccccc1-c1nnc(SCc2ccccc2)o1)c1ccccc1	n	79.1	n	n	n	n
C/C(=C\c1ccccc1)CN1CCN(c2cccc(Cl)c2)CC1	n	n	n	n	n	n
COc1ccc(/C=C(/C#N)C(=O)Nc2cc(C)ccc2C)cc1C(=O)O	n	n	n	n	n	n
COCCSc1ccccc1C(=O)Nc1ccc2c(c1)OCCO2	n	n	n	n	n	n
CC(C)C(=O)N1CCN(c2c(Cl)cccc2[N+](=O)[O-])CC1	n	n	n	n	n	n
COc1cc(C(=O)NC(=S)Nc2cccc(-c3cc4ccccc4oc3=O)c2)cc(OC)c1OC	n	68	n	n	n	n
C=CCn1c(N)c(C(=O)NC2CCCCC2)sc1=S	n	n	n	n	n	n
O=C(CSc1nnc(CNc2ccc(F)cc2)n1-c1ccccc1)N1CCOCC1	x	x	x	n	n	x
CCOC(=O)C1=C(C)NC2=C(C(=O)CCC2)C1c1cc(OC)ccc1OC (stereo not drawn)	n	88.4	n	n	n	79.2
Cc1ccc(S(=O)(=O)N2CCC(C(=O)NCCN3CCCCCC3)CC2)cc1	n	n	n	n	n	n
CC(C)(C)NC(=O)C(c1ccccc1)N(C(=O)C1CSC(=O)C1)c1ccccc1 (stereo not drawn)	n	n	n	n	n	n
CCCc1cc(=O)[nH]c(/N=C(/NC(=O)C(C)N2C(=O)c3ccccc3C2=O)Nc2ccccc2)n1 (stereo not drawn)	n	62	n	n	n	n
CN(CCCNC(=O)c1cccn2c(=O)c3ccccc3nc12)Cc1ccccc1	n	n	n	n	n	n
O=C(Nc1ccc(N2CCOCC2)cc1)c1cccc(S(=O)(=O)N2CCC(Cc3ccccc3)CC2)c1	n	63.5	n	n	n	n
COc1ccc(N=c2sc3ccccc3n2C)cc1	n	n	n	n	n	51
Cc1ccc(NC(=O)CN2C(=O)C3CCCCN3C(=O)c3ccccc32)cc1 (stereo not drawn)	n	n	n	n	n	n
CCC(C)NC(=O)COc1ccc(Br)c(C)c1 (stereo not drawn)	n	n	n	n	n	n
CCOc1c2ccc(C(=O)NCc3ccc(OC(F)(F)F)cc3)cc2nn1CC	n	n	n	n	n	n
O=C(NCCN1CCN(c2ccccc2F)CC1)c1cccn2c(=O)c3ccccc3nc12	n	57	n	n	n	60
Cc1occc1C(=O)N/N=C/c1cnn(C)c1C	x	x	x	n	n	x
CSc1nc2c(c(=O)[nH]1)C(c1ccncc1)C(C(=O)OC(C)C)=C(C)N2 (stereo not drawn)	n	n	n	n	n	89
SMILES	CYP2C19 activ	CYP2C9 inhib	CYP2C9 act	PLK1 inh	PLK1 PBD inh	CYP2C19 inhib
O=C(c1cccn2c(=O)c3ccccc3nc12)N1CCN(Cc2ccc3c(c2)OCO3)CC1	n	75	n	n	n	n
c1ccc(CCc2ccccc2-c2nc(-c3cccnc3)no2)cc1	n	n	n	n	n	n
CCC(=O)Nc1ccccc1Nc1cc(C#N)c(C#N)cc1[N+](=O)[O-]	n	n	n	x	x	69
Cc1ccc(NC(=O)CS(=O)(=O)c2c[nH]c3ccccc23)c(C)c1	n	n	n	n	n	75
CCCCCOC(=O)C1[C@H]2C(=O)N(CCCOC)C[C@]23C=C[C@H]1O3 (stereo partly drawn)	n	n	n	n	n	n
CC(C)n1c(=S)[nH]c2ccccc2c1=O	n	n	n	n	n	n
Cn1c(=NCC(O)COc2ccccc2)sc2ccccc21 (stereo not drawn)	n	n	n	n	n	95
O=C(C1CC1)N1CCc2[nH]c3ccccc3c2C1	x	x	x	n	n	x
N#C/C(=C\c1ccc(Sc2nc3ccccc3[nH]2)o1)c1ccccc1	n	95	n	n	n	86
CCC(=O)c1ccc(OCC(O)CN2CCN(C(c3ccccc3)c3ccccc3)CC2)cc1 (stereo not drawn)	n	67	n	n	n	n
COc1ccc(NC(=O)C(CCSC)N2C(=O)c3ccccc3C2=O)cc1 (stereo not drawn)	n	n	n	n	n	n
CCOC(=O)c1ccc(-n2[nH]c(-c3ccccc3)cc2=O)cc1	n	n	n	n	n	n
COc1ccc(N(C)S(=O)(=O)c2cccc(C(=O)Nc3ccc(-n4cnnn4)cc3)c2)cc1	n	85	n	n	n	70
COc1cccc(/C=N/NC(=O)c2[nH]c(C)c(C(=O)N/N=C/c3cccc(OC)c3O)c2C)c1O	n	n	n	n	n	n
CC1CCCN(C(=O)C(Cc2ccccc2)n2cccc2)C1 (stereo not drawn)	n	n	n	n	n	67
COc1ccccc1Nc1nc(N)nc(CN2CCc3ccccc3C2)n1	x	x	x	n	n	x
COC(=O)c1c(C)oc2ccc(N(C(=O)c3ccncc3)S(=O)(=O)c3ccccc3)cc12	n	76.9	n	n	n	91.2
COc1ccccc1C(=O)Nc1cccc(SC)c1	x	x	x	n	n	x
Cc1ccc(N(C(=O)CCC(=O)Nc2cc(C)on2)C(C(=O)NC2CCCC2)c2cccs2)cc1 (stereo not drawn)	n	89.0	n	n	n	94.6
Cn1c(N)c(C(=O)COC(=O)c2ccco2)c(=O)n(C)c1=O	n	n	n	n	n	n
c1ccc(NC2=Nc3ccccc3CC2)cc1	n	n	n	n	n	68
C=CCc1cccc2cc(C(=O)N(CC)CC)c(=O)oc12	n	n	2.2	n	n	n
CC(=O)c1cccc(S(=O)(=O)N2CCN(c3nc4cc(C)cc(C)c4cc3C#N)CC2)c1	n	67.0	n	n	n	58.4
CC(=O)Oc1cc2c(cc1Cl)C1(CC(c3ccccc3Cl)O2)CC(C)(C)NC(=S)N1 (stereo not drawn)	n	n	n	n	n	n
Oc1ccc2[nH]cnc2c1CN1CCCCC1	n	n	n	n	n	n
SMILES	CYP2C19 activ	CYP2C9 inhib	CYP2C9 act	PLK1 inh	PLK1 PBD inh	CYP2C19 inhib
O=C(CCc1ccc(S(=O)(=O)NC2CCCCC2)cc1)Nc1ccccc1	n	n	n	n	n	n
c1ccc(-n2nnnc2SCc2cccc(CSc3nnnn3-c3ccccc3)n2)cc1	x	x	x	n	n	x
Cc1ccc(CNC(=O)c2ccc(NC(=O)CCS(=O)(=O)c3cccs3)cc2)cc1	n	n	n	n	n	n
O=C(Oc1ccc2c(c1)OCC2=O)c1ccccc1	n	n	n	n	n	n
CCOc1ccc(OCc2cccc(C(=O)N3CCCC3)c2)cc1	n	66	n	n	n	n
O=C(OCC1COc2ccccc2O1)c1c(F)cccc1F (stereo not drawn)	n	84	n	n	n	97
COC(=O)Cn1cc(C(=O)OC)c2ccccc21	n	n	n	n	n	n
Cc1cccc(NC(=O)CN(C)S(=O)(=O)c2cccc3nsnc23)c1C	n	n	n	n	n	60
Cc1cc(C)cc(NC(=O)CN(C)S(=O)(=O)c2cccc3nsnc23)c1	n	54	n	n	n	n

Screening data (PubChem BioAssay)
